# HSP90 refold inh = inhibitors of HSP90 luciferase refolding in rabbit reticulocyte lysate | luciferase refolding luminescence, 3 h | inhibition, % at 5.6 µM | 290,000 tested, 0.91% active | AID 1789;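 active = inhibition above the screen-wide mean plus 3 SD, computed separately per campaign, cut at about 16% in these data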;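 also: inhibitors lower the luminescence because luciferase stays unfolded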
# SENP8 block-1 = SENP8 (human) protease inhibition. Q96LD8. recombinant SENP8, Nedd8 substrate fluorescence. inhibition, % at 20 µM. 360,000 tested, 0.64% active; in the data active = inhibition mostly above about 40%, no sharp cut-off; inactive = mostly below about 27%
# Target sequence (Q96LD8 whole entry, looked up): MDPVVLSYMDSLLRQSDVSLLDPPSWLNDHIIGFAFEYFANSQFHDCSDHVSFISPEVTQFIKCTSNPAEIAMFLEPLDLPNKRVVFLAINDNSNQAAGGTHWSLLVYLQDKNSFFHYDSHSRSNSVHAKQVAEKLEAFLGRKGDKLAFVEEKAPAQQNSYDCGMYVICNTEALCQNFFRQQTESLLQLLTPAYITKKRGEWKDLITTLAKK
# SENP6 block = blocks the human protease SENP6; Recombinant SENP6 catalytic domain, aminoluciferin luminescence; inhibition, % at 10 µM; 330,000 tested, 1.8% active;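 active = inhibition above about 50% at the single tested dose, limit read from the data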
# LGR2 antag = blocks bursicon-induced cAMP signaling via Drosophila LGR2. 380,000 tested, 0.35% active. inhibition, % at 9.99 µM. HEK293 LGR2, CRE-luciferase, bursicon-stimulated, 4 h. AID 720647;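 active = drop in luminescence signal, shown as inhibition above about 50% in the replicate tests, limit read from the data, passing the limit was not always enough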;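 also: agonist challenge used bursicon conditioned medium at about half maximal strength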
# SENP7 block = inhibitors of human SENP7 protease. recombinant SENP7, Z-RLRGG-aminoluciferin luminescence, 40 min. AID 434973. 330,000 tested, 1.5% active. inhibition, % at 5 µM. Q9BQF6;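 active = inhibition above about 50% at the single test dose, limit read from the data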
# SENP8 block-2 = SENP8 protease inhibition | purified SENP8, Z-RLRGG-aminoluciferin cleavage, luminescence | inhibition, % at 10 µM | 330,000 tested, 1.2% active | AID 2540; in the data active = inhibition above about 50%
# SENP8 confirm = confirmation of human SENP8 protease inhibitors | Recombinant SENP8, Z-RLRGG-aminoluciferin luminescence, 60 min | shares compounds with SENP7 block | 6,200 tested, 40% active | inhibition, % at 12.5 µM | AID 488912;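 active = mean inhibition across replicates above about 50%, limit read from the data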
# SENP6 conf = human SENP6 inhibition, confirmed; recombinant SENP6, Z-RLRGG-aminoluciferin luminescence; inhibition, % at 12.5 µM; shares compounds with SENP7 block; 6,200 tested, 58% active
# SENP7 conf = confirmation of human SENP7 protease inhibitors | inhibition, % at 12.5 µM | AID 488917 | recombinant SENP7, Z-RLRGG-aminoluciferin luminescence, 40 min | shares compounds with SENP7 block | 6,200 tested, 69% active
# Casp3 select = selectivity test for SENP inhibitors: human caspase-3 inhibition; shares compounds with SENP7 block; purified caspase-3, Z-DEVD-aminoluciferin luminescence, 60 min; inhibition, % at 12.5 µM; 6,200 tested, 60% active;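 active = mean inhibition above about 50%, limit read from the data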
# Target sequence (P42574 28-227 limits assumed): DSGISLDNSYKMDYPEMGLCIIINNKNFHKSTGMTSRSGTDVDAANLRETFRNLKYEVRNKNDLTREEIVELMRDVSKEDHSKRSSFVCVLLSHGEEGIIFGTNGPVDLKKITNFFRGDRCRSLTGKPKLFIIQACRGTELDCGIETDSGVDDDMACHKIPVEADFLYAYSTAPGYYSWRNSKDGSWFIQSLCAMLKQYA
# SENP luc ctr = luminescence interference (SENP counter-screen); Pre-incubated SENP8/Z-RLRGG-aminoluciferin, luciferase luminescence interference; inhibition, % at 12.5 µM; AID 488919; shares compounds with SENP7 block; 6,200 tested, 39% active;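 active = mean inhibition above about 50% when retested at one dose, limit read from the data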
# Numbers stand for hits; n = inactive; x = not tested or not shown. Only some compounds are listed: those with a hit (about 2.3% of all), similar ones and a draw of the others.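 The calls were made as follows, unless noted: active = mean inhibition above about 50% in the one-dose retest (limit read from the data); inactive = the rest.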
SMILES,HSP90 refold inh,SENP8 block-1,SENP6 block,LGR2 antag,SENP7 block,SENP8 block-2,SENP8 confirm,SENP6 conf,SENP7 conf,Casp3 select,SENP luc ctr
COc1ccc(-c2cc(C(=O)Nc3cccc(Cl)c3)no2)cc1,n,n,n,n,78,n,n,n,n,n,n
COc1ccc(NC(=S)N(CCO)Cc2cc3c(C)cc(C)cc3[nH]c2=O)cc1,n,n,89,n,n,n,n,n,n,n,n
CC(C)NC(=O)N(C)C[C@H]1OCCCC[C@H](C)Oc2ccc(NC(=O)Nc3ccc(C(F)(F)F)cc3)cc2C(=O)N([C@H](C)CO)C[C@H]1C,x,x,x,n,x,x,x,x,x,x,x
O=C(/C=C/Nc1ccc([N+](=O)[O-])cc1Br)c1cccc2ccccc12,n,n,87,n,86,n,n,n,n,n,n
Fc1ccccc1CNc1ncnc2sccc12,n,n,87,n,n,n,n,n,n,n,n
CO[C@H]1CN(C)C(=O)c2cc(NC(=O)C3CC3)ccc2OC[C@@H](C)N(Cc2ccc(F)cc2)C[C@H]1C,x,x,x,n,x,x,x,x,x,x,x
CC(=O)NS(=O)(=O)c1ccc(NC(=O)c2ccccn2)cc1,n,n,n,n,n,n,x,x,x,x,x
CC1CC(C)CN(CCCNC(=O)C2CCN(S(=O)(=O)N3CCCCC3)CC2)C1 (stereo not drawn),n,n,n,n,101,n,n,n,n,n,n
CCOC(=O)c1sc(-c2ccc(OC)cc2)cc1N,n,n,70.5,x,51.9,n,n,54.5,83.3,n,n
Cc1noc(C)c1S(=O)(=O)Nc1ccc2c(c1)CC(=O)N([C@@H](C)CO)C[C@H](C)[C@@H](CN(C)Cc1ccncc1)O2,x,x,x,n,x,x,x,x,x,x,x
CC(C)C#Cc1cnc2c(c1)C(=O)N([C@H](C)CO)C[C@H](C)[C@H](CN(C)C(=O)Nc1cccc(F)c1)O2,x,x,x,n,x,x,x,x,x,x,x
O=C1/C(=C/Nc2cccc([N+](=O)[O-])c2)CCc2ccccc21,n,n,n,n,n,61,n,81,92,60,n
O=C(O)c1ccc(NC(CSCc2ccc(F)cc2)C(=O)O)c([N+](=O)[O-])c1 (stereo not drawn),n,n,n,x,n,n,x,x,x,x,x
CC(=O)Nc1ccc(-c2csc(Nc3ccccn3)n2)cc1,n,n,86.7,n,73.4,74.8,74.2,78.6,95.7,60.2,86.5
COc1ccc(/C=C2\SC(=S)N(CCC(=O)Nc3ccc(C(=O)O)cc3)C2=O)cc1,n,n,n,n,n,n,x,x,x,x,x
COc1cccc(NC(=O)Nc2ccc3c(c2)C(=O)N(C)C[C@@H](OC)[C@H](C)CN(CCC(F)(F)F)[C@H](C)CO3)c1,x,x,x,n,x,x,x,x,x,x,x
Cc1nc2ccccc2c(=O)n1NC(=O)COc1ccccc1,n,n,n,n,57,n,n,n,n,n,n
COc1ccc(/C=N/NC(=O)c2ccoc2C)cc1O,n,n,76,n,67,n,68,67,89,90,73
COC(=O)c1ccc(NC(=O)Nc2ccc(F)cc2F)cc1,n,n,81.5,n,87.7,64.4,n,n,76.6,72.3,n
CC(C)COP(=O)(c1ccc(N(C)C)cc1)C(O)c1ccc(N(C)C)cc1 (stereo not drawn),n,n,n,n,n,n,x,x,x,x,x
Oc1ccc(NCc2cccc(OCc3ccc(F)cc3)c2)cc1,n,n,n,n,n,n,x,x,x,x,x
O=C(O)c1ccccc1NN=Cc1ccccc1,x,n,x,n,x,x,x,x,x,x,x
C=CCn1c(NC(=O)c2ccc(Br)o2)c(S(=O)(=O)c2ccccc2)c2nc3ccccc3nc21,n,n,73,n,n,n,n,n,n,n,n
Cc1ccc(Nc2nc(-c3cccnc3)cs2)cc1C,n,n,74,n,58,55,n,68,88,n,n
COc1ccc2c(c1)CC/C2=N\NC(=O)c1ccccc1,n,n,n,n,n,n,x,x,x,x,x
SMILES,HSP90 refold inh,SENP8 block-1,SENP6 block,LGR2 antag,SENP7 block,SENP8 block-2,SENP8 confirm,SENP6 conf,SENP7 conf,Casp3 select,SENP luc ctr
COc1ccc(C(=O)Nc2nc3ccccc3[nH]2)cc1OC,n,n,n,n,n,n,x,x,x,x,x
COc1ccc(/C=C2/SC(=O)NC2=O)cc1,n,n,86,x,62,71,81,76,89,74,84
Cc1ccc(Nc2nc(-c3cccs3)cs2)nc1,17,n,93,n,n,91,n,98,102,85,68
Cc1ccccc1-c1nc2sc(-c3ccccc3)cc2c(=O)o1,n,n,80,x,84,n,n,n,n,n,n
Fc1ccc(NC(=S)N2N=CCC2c2ccccc2)cc1 (stereo not drawn),n,n,58,x,n,n,n,n,66,n,n
CC(c1ccccc1)N1C(=O)c2ccc(C(=O)Nc3ccc(Br)cc3C(=O)O)cc2C1=O (stereo not drawn),n,n,n,n,n,n,x,x,x,x,x
Cc1ccc(C(=O)c2cc3ccccc3o2)cc1,n,n,77,x,56,n,n,60,86,52,59
CC=Cc1ccc2n(c1=O)C[C@H]1[C@H](CO)[C@@H](C(=O)NCCC)[C@@H]2N1CCC(F)(F)F (mixture of isomers),x,x,x,n,x,x,x,x,x,x,x
O=C1NC(c2ccc(Br)cc2)Nc2sc3c(c21)CCC3 (stereo not drawn),n,n,n,x,n,n,x,x,x,x,x
CCOc1ccc(C(=O)Nc2nc3ccccc3[nH]2)cc1OCC,n,n,n,n,n,n,x,x,x,x,x
C[C@@H]1CN([C@H](C)CO)C(=O)c2cc(C#CC3CCCC3)cnc2O[C@H]1CN(C)C(=O)Cc1ccccn1,x,x,x,n,x,x,x,x,x,x,x
CCNC(=O)Nc1ccc2c(c1)C(=O)N(C)[C@@H]1CC[C@@H](CC(=O)NCc3ccc(F)cc3)O[C@@H]1CO2,x,x,x,n,x,x,x,x,x,x,x
CC1=NN(C(N)=S)C(=O)C1N=Nc1ccc(O)cc1 (stereo not drawn),n,n,n,n,n,n,x,x,x,x,x
O=C(CNC(=O)c1ccccc1F)c1ccccc1,n,n,54,n,51,n,n,n,81,79,53
C[C@H](CO)N1C[C@H](C)[C@H](CN(C)C(=O)CCC(F)(F)F)OCCCC[C@H](C)Oc2ccc(NS(=O)(=O)c3cn(C)cn3)cc2C1=O,x,x,x,n,x,x,x,x,x,x,x
Cc1cc(N2CCCCC2)n2ncc(-c3ccc(Cl)cc3)c2n1,n,n,n,x,n,n,x,x,x,x,x

# Compound activity deposited in PubChem BioAssay by several laboratories.
